# Data published in PubChem BioAssay (NCATS).
# “And” between values parts separate entries of the source, which are not always exact repeats. Equal entries are not always repeated. Inconclusive results are not listed. Some structures have more than one record in an assay (separate samples or runs), and their calls can disagree. The source made the active and inactive calls. Calls come from the whole dose curve; as a rule, active = well fitted cell-killing curve with a large enough effect; inconclusive = small, poorly fitted or top-dose-only effect, or effect the other way; inactive = no such curve, though single readings can be large or run the other way.
# Assay: Viability qHTS for spleen associated tyrosine kinase inhibitor (SYKi) drug resistant MV4-11 cells (AID 1963824); note: nearly all actives have a fitted effect of over 35% in size
# Details: SYKi-resistant MV4-11 viability, CellTiter-Glo, 72 h; series mostly up to 45 µM
# Source text: Department of Medicine, Hematology/Oncology
# University Hospital Frankfurt, Germany.
# Trials have shown promising clinical activity of the selective SYK inhibitor entospletinib in patients with high expressing HOXA9/MEIS1 acute leukemias. As the development of resistance mechanisms is a common problem in the use of targeted drugs, we performed a chemical library screen to identify drug sensitivities in SYK inhibitor resistant AML cells. […] Glucocorticoids are potent immunosuppressants which work in part by inhibiting the transcription of cytokine genes.
# Described herein is a viability screen to look for activity in the SYK inhibitor drug resistant cell line against four NCATS compound libraries (MIPE 5.0, NPC, NPACT, and Kinase) totaling 11372 compounds. Active hits were reacquired for confirmation and further secondary assay testing.
# SEQUENCE No. (e.g., 1, 2, 3, etc.); […] (e.g., Cells, Incubation, Reagent, etc.); VALUE; DESCRIPTION.
# 1; Media; 2uL; white, solid-bottom Corning assay plate.
# 2; Compounds; 23nL; Echo acoustic dispenser.
# 3; Cell; 5uL; 500 cells per well.
# 4: Incubation; 72hr; 37 C, 5% CO2, 95% humidity.
# 5; Reagent; 3uL; CellTiter-Glo reagent (Promega).
# 6; Incubation; 10min; room temperature.
# 7; Detection; Luminescence; ViewLux plate reader (PerkinElmer).
# NOTES (numbers refer to Sequence numbers above
# 1. Quantitative high-throughput screening (qHTS) of small molecule compounds was conducted on drug resistant SYKi MV4-11 cell line.
# 2. Twenty-three nanoliter of small molecule compounds were added to each assay plates using the Echo acoustic dispenser (Beckman Coulter).
# 3. Cells were seeded into the assay plates at a final density of 500 cells in 5uL of media per well using the Multidrop Combi dispenser.
# 4. Plates were covered with stainless steel gasketed lids and incubated for 72 hours at standard cell culture conditions.
# 5. Viability was assessed by adding 3uL of CellTiter-Glo detection reagent (Promega).
# 6. Plates were covered with gasket lids and incubated for 10 minutes at room temperature.
# 7. Luminescence was measured on a ViewLux plate reader (PerkinElmer).
# Potency is the fitted concentration of half-maximal effect.
Compound,Potency,"viability, % of control"
Clc1cc(Cl)cc(CNc2ncncc2-c2ccc3c(c2)OCO3)c1,9.34 µM (active),–
Nc1nc2c(ncn2CCC(CO)CO)c(=O)[nH]1,inactive,–
COc1ccc(Cl)cc1NC(=O)Nc1cc(C)nc2ccccc12,14.6 µM (active),–
O=C1N=C(N2CCOCC2)CN1c1ccc(Cl)cc1,inactive,–
O=C(/C=C/c1ccc(O)cc1)N[C@@H](Cc1ccc(O)cc1)C(=O)O,inactive,–
C=C1CC[C@@H]2[C@](C)(CO)[C@H](O)CC[C@@]2(C)[C@@H]1CC(O)C1=CCOC1=O (stereo not given in full),4.53 µM (active),–
CCC(C)(O)C(O)C(=O)OCc1ccc(O[C@@H]2O[C@H](CO)[C@@H](O)[C@H](O)[C@H]2O)cc1 (stereo not given in full),inactive,–
OCC(Cc1ccccc1)Nc1nc(Oc2ccc3c(c2)CCC3)nc2c1ncn2Cc1ccc(-c2ccccc2)cc1 (stereo not given),7.31 µM (active),–
CN=C(N)NC(=O)Nc1c(C)cccc1C,inactive,–
C[C@@H]1C[C@H]2[C@@H]3CCC4=CC(=O)C=C[C@]4(C)[C@@]3(F)[C@@H](O)C[C@]2(C)[C@@]1(O)C(=O)COP(=O)(O)O,inactive,–
Cn1c(CNc2ccc(C(=N)N)cc2)nc2cc(C(=O)N(CCC(=O)O)c3ccccn3)ccc21,4.11 µM (active),94.3% [at 0.588 µM] (inactive)
CCOc1ccc2nc(SCCN3CCOCC3)[nH]c2c1,inactive,–
CC(C)COC(=O)c1ccc(N)cc1,inactive,–
CC1=CC2/C=C(\C)CCC(O)C(=O)C(O)CC(=O)C23C(=O)NC(CC(C)C)C3C1C (stereo not given),11.2 µM (active),–
O=C1NC(=O)c2cc(Nc3ccccc3)c(Nc3ccccc3)cc21,9.2 µM (active),–
CNNCc1ccc(C(=O)NC(C)C)cc1,inactive,–
C/C=C/C=C/C(CC(=O)O)Nc1ccc(C=O)cc1 (stereo not given),inactive,–
C[C@@H]1O[C@@H](OC[C@H]2O[C@@H](Oc3cc(O)cc4c3C(=O)C(O)(Cc3ccc(O)cc3)O4)[C@H](O)[C@@H](O)[C@@H]2O)[C@H](O)[C@H](O)[C@H]1O (stereo not given in full),inactive,–
O=C1Cc2cc(CCN3CCN(c4nsc5ccccc45)CC3)c(Cl)cc2N1,3.35 µM (active) and 4.11 µM (active),–
O=c1[nH]cnc2nc[nH]c12,inactive,–

Compound,Potency,"viability, % of control"
O=C(NOCC(O)CO)c1cc(Br)c(F)c(F)c1Nc1ccc(I)cc1F (stereo not given),0.59 µM (active),–
CC(C)C[C@H](NC(=O)CNC(=O)OCc1ccccc1)C(=O)N[C@@H](Cc1ccccc1)C(=O)CCl,8.2 µM (active),–
Nc1c2c(nc3ccccc13)CCCC2O (stereo not given),0.841 µM (active),–
C=CCc1cccc(/C=N/NC(=O)CN2CCN(Cc3ccccc3)CC2)c1O,6.61 µM (active),–
Nc1ncnc2nc(-c3ccc(N4CCOCC4)nc3)cc(-c3cccc(Br)c3)c12,8.33 µM (active),–
CC[C@@]1(O)C(=O)OCc2c1cc1n(c2=O)Cc2cc3cc(O)ccc3nc2-1,0.0186 µM (active),–
N#CC1C(=O)N=C(c2cc(Cl)ccc2O)C=C1c1cc(OCc2ccccc2)cc(OCc2ccccc2)c1 (stereo not given),inactive,–
CC(C)(C)CC(C)(C)c1ccc(O)c(Cc2ccc(Cl)cc2Cl)c1,15 µM (active),–
COc1ccc(OC)c(-c2nnc3ccc(-c4ccc(OC)c(O[C@@H]5CCOC5)c4)nn23)c1,2.95 µM (active),–
COC(=O)Nc1nc2ccc(C(=O)c3ccccc3)cc2[nH]1,596 nM (active) and 372 nM (active),–
COC(=O)C1=C(C)NC(C)=C(C(=O)OCCN2CCN(C(c3ccccc3)c3ccccc3)CC2)C1c1cccc([N+](=O)[O-])c1 (stereo not given),6.68 µM (active),–
OCC(CO)N[C@H]1C[C@](O)(CO)[C@@H](O)[C@H](O)[C@H]1O,inactive,–
CS(=O)c1ccc(-c2nc(-c3ccc(F)cc3)c(-c3ccncc3)[nH]2)cc1 (stereo not given),20.6 µM (active),–
C[C@H]1O[C@@H](O[C@H]2CC[C@@]3(C)C(CC[C@]4(C)C3CC=C3C5CC(C)(C)CC[C@]5(C(=O)O)CC[C@]34C(=O)O)C2(C)C)[C@H](O)[C@@H](O)[C@@H]1O (stereo not given in full),inactive,–
CC1(C)CC[C@@]2(C(=O)O[C@@H]3O[C@H](CO)[C@@H](O)[C@H](O)[C@H]3O)C(C1)C1=CCC3[C@@]4(C)CC[C@@H](O[C@@H]5O[C@H](C(=O)O)[C@@H](O[C@@H]6OC[C@@H](O)[C@H](O)[C@H]6O)[C@H](O[C@@H]6OC[C@](O)(CO)[C@H]6O)[C@H]5O)C(C)(C)C4CC[C@@]3(C)[C@]1(C)C[C@H]2O (stereo not given in full),–,12% [at 9.25 µM] (inactive)
CC1=CC(=O)C(=C(C)C)CC2C(C)(O)CCC12O (stereo not given),inactive,–
CC(C)(O)C(=O)N1CCN(c2ccc(C(F)(F)F)c(C3=C(c4c[nH]c5ccccc45)C(=O)NC3=O)c2)CC1,0.366 µM (active),–
CCOC(=O)N1CCC(=C2c3ccc(Cl)cc3CCc3cccnc32)CC1,8.41 µM (active),–
CC(C)[C@@H](c1ccc(C(F)(F)F)cc1CN(Cc1cc(C(F)(F)F)cc(C(F)(F)F)c1)c1nnn(C)n1)N1CCC(C(=O)O)CC1,20.6 µM (active),–
